A number with no mark means an inactive call. Records with an inconclusive call do not appear. Calls of active or inactive are those of the source. Unless noted, calls come from the whole dose curve; as a rule, active = well fitted curve in the direction sought with a large enough effect; inconclusive = small, poorly fitted or top-dose-only effect, or another doubt; inactive = no such curve, though single readings can be large; an effect the other way counts as inactive or inconclusive.

Assay [1] concerns the target Lysosomal acid glucosylceramidase (Homo sapiens) (UniProt P04062). Put plainly: Glucocerebrosidase-p2 (AID 348; in the data active = potency below about 10 µM; note: potency is the fitted concentration of half-maximal effect). The note with it: purified GBA, blue fluorogenic substrate, 40 min. The gist of the method: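 Compounds titrated from 0.6 nM upwards against 0.2 nM enzyme in pH 5.9 citric acid/KH2PO4, taurocholate, tween-20; blue fluorogenic substrate 80 uM, 40 min room temperature, stopped and read Ex 365/Em 440 for AC50.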

A short description of assay [2]: AP1 Signaling Pathway (AID 357; active = well fitted curve in either direction with a large enough effect, not every such curve was filed as active;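 note: ME-180 reporter cells stimulated with EGF at its EC50 level; % is set by controls: 0 for no effect and ±100 for the full control effect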). The note with it: ME-180 AP-1-bla reporter, EGF-induced, beta-lactamase ratio, 5 h; at 7.69 µM (top of the series) unless noted. The method in brief:
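Modulation of EGF-driven AP-1 transcription was assessed with a beta-lactamase reporter in ME-180 cells. Compound and EC50 EGF were co-incubated 5 hours at 37 °C before 2.5-hour CCF4 loading at room temperature and dual-emission reading.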

Assay [3] deals with Cytochrome P450 1A2 (Homo sapiens) (UniProt P05177). Briefly: p450-cyp1a2 (AID 410; calls by dose curve; note: potency is the fitted concentration of half-maximal effect). The note with it: recombinant CYP1A2, luciferin-ME demethylation, luminescence; series mostly up to 57 µM. The gist of the method: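 20nM CYP1A2 with 100uM Luciferin-ME (at Km) in 100mM KPO4; compound preincubated 10 min, NADPH regeneration added, 60 min at room temperature. Luciferin quantified by luminescence after detection reagent; normalized to 57 uM furafylline.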
Cytochrome P450 1A2 (Homo sapiens), sequence (P05177 whole entry, looked up): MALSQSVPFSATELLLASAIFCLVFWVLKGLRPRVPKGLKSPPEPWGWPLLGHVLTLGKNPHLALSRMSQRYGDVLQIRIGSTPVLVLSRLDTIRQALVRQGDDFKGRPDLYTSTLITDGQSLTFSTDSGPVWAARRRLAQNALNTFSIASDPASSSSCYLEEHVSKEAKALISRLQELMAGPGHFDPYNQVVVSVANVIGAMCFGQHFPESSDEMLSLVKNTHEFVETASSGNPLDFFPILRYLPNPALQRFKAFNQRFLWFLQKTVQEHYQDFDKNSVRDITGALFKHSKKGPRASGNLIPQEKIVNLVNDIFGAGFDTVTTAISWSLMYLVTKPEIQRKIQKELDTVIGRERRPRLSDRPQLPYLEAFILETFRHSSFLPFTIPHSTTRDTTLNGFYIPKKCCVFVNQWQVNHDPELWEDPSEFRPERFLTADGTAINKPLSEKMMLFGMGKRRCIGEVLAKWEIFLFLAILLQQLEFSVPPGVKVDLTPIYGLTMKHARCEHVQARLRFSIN

Assay [4] in a line: NFAT Signaling Pathway (AID 444; active = well fitted curve in either direction with a large enough effect, not every such curve was filed as active;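 note: carbachol stimulus at about its EC50 of 1 µM final; % is set by controls: 0 for no effect and ±100 for the full control effect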). The note with it: Jurkat NFAT-bla M1, carbachol, beta-lactamase ratio, 5 h; at 7.69 µM (top of the series) unless noted. The method in brief: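 Read-out: CCF4 FRET ratio (460 nm/530 nm) after 1 h RT dye loading, used for %activity and AC50 from titration series. Cells: Jurkat NFAT-β-lactamase/M1 line, treated with compound plus 1 uM carbachol for 5 h, 37 °C.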

Assay [5] in a line: Stat Signaling Pathway (AID 446; active = well fitted curve in either direction with a large enough effect, not every such curve was filed as active;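 note: ME-180 cervical cancer cells given 40 pM IL-6 alongside compound; SIE-controlled beta-lactamase reporter measured as 460/530 nm FRET emission ratio; % is set by controls: 0 for no effect and ±100 for the full control effect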). As to conditions: ME-180 SIE beta-lactamase reporter, IL-6 stimulated, 5 h; at 7.69 µM (top of the series) unless noted. The method in brief: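 ME-180 cells carrying a SIE-driven beta-lactamase reporter are stimulated with 40 pM IL-6 for 5 h at 37C in the presence of compound. The 460/530 nm FRET substrate ratio is read after 2.5 h at RT. Data are normalised to 300 pM IL-6 and to 125 nM JAK inhibitor controls.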

Assay [6] addresses Glucocorticoid receptor (Homo sapiens) (UniProt P04150). Put plainly: GR-GFP Redistribution (AID 450;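 active = compounds whose dose series gives a full or clear partial fitted curve of increased nuclear translocation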; note: potency is the fitted concentration of half-maximal effect). As to conditions: U2OS GR-GFP nuclear translocation, laser cytometry, 2 h.
Assay [7] shares this target. Briefly: GR-EFC Redistribution (AID 451; calls by dose curve; note: potency is the fitted concentration of half-maximal effect). The note with it: CHO-K1 GR-EFC translocation, beta-gal luminescence, 2 h. The gist of the method:
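Translocation of GR-ED fusion to nuclear EA restores b-gal, read by luminescence after 1 h room-temperature detection. Engineered CHO-K1 biosensor cells, 1,000/well, exposed 2 h at 37 C to titrations up to 46 uM final.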

The target in assay [8] is Mitogen-activated protein kinase 10 (Mus musculus) (UniProt Q61831). Briefly: JNK3 AlphaScreen Assay (AID 530; active = well fitted curve in either direction with a large enough effect, not every such curve was filed as active;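 note: kinase came from lysate of stimulated human HepG2 cells; signal reports phosphorylation of biotinylated GST-cJun 1-79 at Ser73 with 10 µM ATP; % is set by controls: 0 for no effect and ±100 for the full control effect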). The note with it: JNK3 lysate, c-Jun phosphorylation; series mostly up to 57.1 µM. The method in brief: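 Compound titrations were preincubated 15 minutes at room temperature with substrate, antibody and pre-activated JNK3-containing HepG2 lysate. Reactions were started with 10 uM ATP and stopped with EDTA-containing bead buffer for AlphaScreen detection.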
A general note: In Alpha technology, singlet oxygen from a donor bead excites a nearby acceptor bead.

Assay [9] concerns the target 3',5'-cyclic-AMP phosphodiesterase 4B (Homo sapiens) (UniProt Q07343). Briefly: qHTS Assay for Inhibitors of PDE-IV (AID 607; active = well fitted activation curve with a large enough effect in the main read-out, with a control signal flat, not every such curve was filed as active; note: % of control where 0% means no effect). The note with it: HEK293 ACTOne CNG channel cells, membrane potential fluorescence; series mostly up to 22.9 µM. The gist of the method: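 HEK293 ACTOne cells with CNG channel (1000/well), endogenous PDE4; membrane potential dye, compounds up to 22.9 uM final. Fluorescence Ex 535/Em 590; RO 20-1724 (100 uM final) as reference.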

The target of assay [10] is Cytochrome P450 3A4 (Homo sapiens) (UniProt P08684). Briefly: qHTS Assay for Inhibitors and Substrates of Cytochrome P450 3A4 (AID 884). Note: potency is the fitted concentration of half-maximal effect; nearly all actives have a fitted effect of over 50% in size. As to conditions: recombinant CYP3A4, Luciferin-PPXE luminescence; series mostly up to 57.1 µM. The method in brief: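 20 nM human CYP3A4 with 25 uM Luciferin-PPXE (at KM) in 200 mM KPO4, preincubated 10 min with compound; NADPH regeneration started a 60 min RT reaction. Luciferin detected by luminescence, normalized to 57 uM ketoconazole as full inhibition.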
Cytochrome P450 3A4 (Homo sapiens), sequence (P08684 whole entry, looked up): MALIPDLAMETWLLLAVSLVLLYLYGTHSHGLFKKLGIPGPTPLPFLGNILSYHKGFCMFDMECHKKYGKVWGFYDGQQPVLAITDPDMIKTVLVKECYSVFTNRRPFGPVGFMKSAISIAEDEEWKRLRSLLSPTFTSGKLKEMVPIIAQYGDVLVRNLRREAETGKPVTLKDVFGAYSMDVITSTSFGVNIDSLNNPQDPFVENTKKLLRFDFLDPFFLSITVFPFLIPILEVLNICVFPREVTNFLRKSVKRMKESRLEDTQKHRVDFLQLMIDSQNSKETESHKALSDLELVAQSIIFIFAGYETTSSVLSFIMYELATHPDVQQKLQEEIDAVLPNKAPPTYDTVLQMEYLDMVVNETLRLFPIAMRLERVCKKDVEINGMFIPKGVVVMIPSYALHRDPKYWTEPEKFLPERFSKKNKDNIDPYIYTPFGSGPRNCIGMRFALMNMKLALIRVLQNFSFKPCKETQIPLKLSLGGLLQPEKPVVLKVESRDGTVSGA

The target is the same in assay [11]. Put plainly: qHTS Assay for Activators of Cytochrome P450 3A4 (AID 885). Note: nearly all actives have a fitted effect of over 65% in size. As to conditions: recombinant CYP3A4, Luciferin-PPXE luminescence, 60 min; series mostly up to 57.1 µM. The method in brief:
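Human CYP3A4 (20 nM) with Luciferin-PPXE at 25 uM (its KM) in 200 mM KPO4; 10 min compound preincubation, then NADPH regeneration and 60 min reaction at RT. Luciferin read by luminescence; normalized to 57 uM ketoconazole full inhibition.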
Background: qHTS replaces the single test concentration by a dilution series.

Assay [12] can be described thus: Confirmation and Secondary Assay for Modulators of Hemoglobin Beta Chain Splicing at IVS2 654 locus (AID 910).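 Note: HeLa cells stably carrying EGFP split by mutant beta-globin IVS2-654 intron; per-well total GFP intensity by laser scanning cytometry after 2-day treatment; % of control where 0% means no effect.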 As to conditions: HeLa EGFP-654 splicing reporter, GFP fluorescence, 48 h; series mostly up to 38.3 µM. The gist of the method:
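Readout: per-well total peak green fluorescence (488 nm ex, 500–520 nm em) from objects 5–250 µm, reflecting correct splicing of an EGFP-654 reporter. Compounds were applied for 2 days at 37 °C to overnight-plated HeLa EGFP-654 cells; controls were DMSO and 500 nM IVS2-654 PNA.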

Assay [13] is described as follows: Confirmation and Secondary Assay for Modulators of Hemoglobin Beta Chain Splicing at IVS2 705 locus (AID 930).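 Note: HeLa cells stably expressing the EGFP-705 splicing reporter; GFP fluorescence per well restored by corrected splicing of the IVS2-705 intron in EGFP; % of control where 0% means no effect.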 The note with it: HeLa EGFP-705 splicing reporter, GFP fluorescence, 48 h; series mostly up to 38.3 µM. The gist of the method:
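Splice-correction reporter: EGFP cDNA split by beta-globin intron 2 bearing the 705 mutation, stably in HeLa. Compound incubation 2 days, 37C; fluorescent objects 5-250 µm summed per well.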

Assay [14] addresses Ubiquitin carboxyl-terminal hydrolase 1 (Homo sapiens) (UniProt O94782). Briefly: Inhibitors of USP1/UAF1: Pilot qHTS (AID 504865).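 Note: rhodamine fluorescence freed from ubiquitin-rhodamine substrate followed over time; top concentration of the series differs between compounds; % is set by controls: 0 for no effect and ±100 for the full control effect; nearly all actives have a fitted effect of over 35% in size.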 The note with it: purified USP1/UAF1, Ub-rhodamine cleavage fluorescence; series mostly up to 54.9 µM. The method in brief:
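In 50mM HEPES pH 7.8 containing 0.5mM EDTA, 1mM TCEP, 0.1 mg/ml BSA and 0.01% Tween-20, 1nM USP1/UAF1 is exposed to compound for 15 min, then Ub-Rho (150nM final) is added and fluorescence is read over time.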

A short description of assay [15]: Primary qHTS for small molecule stabilizers of the endoplasmic reticulum resident proteome: Secreted ER Calcium Modulated Protein (SERCaMP) assay (AID 1508630). Note: % is set by controls: 0 for no effect and ±100 for the full control effect. As to conditions: SH-SY5Y GLuc-SERCaMP (Gaussia luciferase released on ER calcium loss) secretion, thapsigargin, luminescence; series mostly up to 38.4 µM. The gist of the method:
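GLuc-SERCaMP-expressing SH-SY5Y cells, pretreated 16 h with compound, are challenged with thapsigargin to empty ER calcium stores; after 4 h, coelenterazine is added directly to the medium and luminescence is imaged.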

For assay [16], the target named is Cytochrome P450 2C19 (Homo sapiens) (UniProt P33261). Put plainly: qHTS Assay for Inhibitors and Substrates of Cytochrome P450 2C19 (AID 899). Note: potency is the fitted concentration of half-maximal effect; nearly all actives have a fitted effect of over 60% in size. As to conditions: recombinant CYP2C19, luciferin-H EGE luminescence; series mostly up to 57.1 µM. The method in brief: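 5nM enzyme + 10uM Luciferin-H EGE (=KM), 50mM KPO4; cpd pin-transferred, 10 min 37C; NADPH regen, 60 min 37C; stopped w/ luciferin detection reagent, 20 min; luminescence. Normalized to 57uM ketoconazole (AC100).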
Cytochrome P450 2C19 (Homo sapiens), sequence (P33261 whole entry, looked up): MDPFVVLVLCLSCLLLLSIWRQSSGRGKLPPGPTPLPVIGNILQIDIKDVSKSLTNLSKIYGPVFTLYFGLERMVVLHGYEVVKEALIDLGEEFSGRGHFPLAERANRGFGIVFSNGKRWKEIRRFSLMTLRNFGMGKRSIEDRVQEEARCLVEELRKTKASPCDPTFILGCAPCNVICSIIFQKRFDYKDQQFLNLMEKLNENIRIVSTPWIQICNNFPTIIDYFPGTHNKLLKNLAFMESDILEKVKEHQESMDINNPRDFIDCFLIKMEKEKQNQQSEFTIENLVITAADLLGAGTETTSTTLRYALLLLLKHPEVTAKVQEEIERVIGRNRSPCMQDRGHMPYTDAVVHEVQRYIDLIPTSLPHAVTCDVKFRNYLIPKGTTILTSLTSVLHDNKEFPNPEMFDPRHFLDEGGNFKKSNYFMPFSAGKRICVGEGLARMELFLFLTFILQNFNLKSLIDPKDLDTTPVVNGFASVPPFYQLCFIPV

Assay [17] in a line: qHTS Assay for Identification of Small Molecule Agonists for Hypoxia Response Element Signaling Pathway (AID 914; active = well fitted activation curve with a large enough effect in the signal ratio, with a control signal flat, not every such curve was filed as active; the % refers to the signal ratio; note: % of control where 0% means no effect). As to conditions: ME-180 (cervical carcinoma) HRE-bla reporter, beta-lactamase ratio, CoCl2, 17 h; activation: hits give high values. The gist of the method:
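Cells were plated overnight, pin-dosed with compound in a titration series, co-stimulated with EC50 CoCl2 and incubated 17 hours at 37 degrees Celsius. CCF4 substrate was then loaded, and AC50 values came from the 460nm/530nm ratio.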

The target of assay [18] is Dual specificity protein kinase CLK4 (Homo sapiens) (UniProt Q9HAZ1). Briefly: qHTS Assay for Inhibitors of CDC-like Kinase 4 (ADP-FP Assay) (AID 1795).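 Note: recombinant human CLK4 phosphorylating RS repeat peptide at 1 µM ATP; % is set by controls: 0 for no effect and ±100 for the full control effect; nearly all actives have a fitted effect of over 60% in size.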 As to conditions: Transcreener ADP fluorescence polarization; series mostly up to 50 µM. The gist of the method: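 Clk4 6.25 nM; RS peptide 100 uM; ATP 1 uM; 25 mM Tris pH 7.5, 10 mM MgCl2; 1 h reaction. ADP detected via antibody/orange tracer FP displacement; TG003 positive control.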
Dual specificity protein kinase CLK4 (Homo sapiens), sequence (Q9HAZ1 whole entry, looked up): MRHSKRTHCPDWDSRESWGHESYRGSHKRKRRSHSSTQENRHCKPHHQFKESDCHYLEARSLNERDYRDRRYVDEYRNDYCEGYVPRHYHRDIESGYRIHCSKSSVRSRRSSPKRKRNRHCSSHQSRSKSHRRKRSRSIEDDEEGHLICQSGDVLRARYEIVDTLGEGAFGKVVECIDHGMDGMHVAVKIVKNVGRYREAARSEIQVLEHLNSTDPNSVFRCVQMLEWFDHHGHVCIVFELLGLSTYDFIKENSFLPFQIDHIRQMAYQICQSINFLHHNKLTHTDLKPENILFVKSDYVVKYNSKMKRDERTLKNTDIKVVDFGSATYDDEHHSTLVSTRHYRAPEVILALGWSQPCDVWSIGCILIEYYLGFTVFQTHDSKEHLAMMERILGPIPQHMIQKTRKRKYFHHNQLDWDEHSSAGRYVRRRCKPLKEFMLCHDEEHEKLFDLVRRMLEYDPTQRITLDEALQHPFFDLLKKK

Ubiquitin carboxyl-terminal hydrolase 1 (Homo sapiens), sequence (O94782 whole entry, looked up): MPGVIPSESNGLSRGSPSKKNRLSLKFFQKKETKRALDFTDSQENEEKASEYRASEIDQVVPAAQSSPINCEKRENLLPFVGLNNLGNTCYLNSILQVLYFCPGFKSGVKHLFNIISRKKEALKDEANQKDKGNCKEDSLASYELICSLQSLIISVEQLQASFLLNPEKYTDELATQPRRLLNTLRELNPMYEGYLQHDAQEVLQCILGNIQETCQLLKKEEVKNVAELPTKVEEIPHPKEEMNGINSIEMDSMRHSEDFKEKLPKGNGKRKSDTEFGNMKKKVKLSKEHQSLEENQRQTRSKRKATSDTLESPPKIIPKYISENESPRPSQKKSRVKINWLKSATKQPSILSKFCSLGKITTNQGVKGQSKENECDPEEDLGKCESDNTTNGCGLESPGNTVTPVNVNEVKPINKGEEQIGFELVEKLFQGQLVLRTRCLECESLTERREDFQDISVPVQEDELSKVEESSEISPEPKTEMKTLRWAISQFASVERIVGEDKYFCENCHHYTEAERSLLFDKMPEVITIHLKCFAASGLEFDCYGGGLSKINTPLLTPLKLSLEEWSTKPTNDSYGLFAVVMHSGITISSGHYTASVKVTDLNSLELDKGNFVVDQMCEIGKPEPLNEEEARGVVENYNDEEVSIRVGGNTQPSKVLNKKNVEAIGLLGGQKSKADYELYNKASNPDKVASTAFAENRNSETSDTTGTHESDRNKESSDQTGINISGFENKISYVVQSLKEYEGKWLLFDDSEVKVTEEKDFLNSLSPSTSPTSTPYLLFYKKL
Lysosomal acid glucosylceramidase (Homo sapiens), sequence (P04062 whole entry, looked up): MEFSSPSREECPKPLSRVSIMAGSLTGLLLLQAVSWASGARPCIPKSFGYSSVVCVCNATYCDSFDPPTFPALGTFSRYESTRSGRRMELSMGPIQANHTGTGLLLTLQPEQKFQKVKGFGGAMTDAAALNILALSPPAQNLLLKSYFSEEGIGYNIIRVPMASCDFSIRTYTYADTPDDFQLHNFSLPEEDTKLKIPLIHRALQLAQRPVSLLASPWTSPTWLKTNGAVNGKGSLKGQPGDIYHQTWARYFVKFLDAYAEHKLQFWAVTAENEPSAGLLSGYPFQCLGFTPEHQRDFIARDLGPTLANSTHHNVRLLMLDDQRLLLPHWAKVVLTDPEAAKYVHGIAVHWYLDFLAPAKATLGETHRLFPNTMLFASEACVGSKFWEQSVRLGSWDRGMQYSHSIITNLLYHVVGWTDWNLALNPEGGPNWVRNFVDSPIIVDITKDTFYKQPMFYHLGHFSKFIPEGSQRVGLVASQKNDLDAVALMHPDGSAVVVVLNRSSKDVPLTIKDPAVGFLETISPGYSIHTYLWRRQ
Glucocorticoid receptor (Homo sapiens), sequence (P04150 whole entry, looked up): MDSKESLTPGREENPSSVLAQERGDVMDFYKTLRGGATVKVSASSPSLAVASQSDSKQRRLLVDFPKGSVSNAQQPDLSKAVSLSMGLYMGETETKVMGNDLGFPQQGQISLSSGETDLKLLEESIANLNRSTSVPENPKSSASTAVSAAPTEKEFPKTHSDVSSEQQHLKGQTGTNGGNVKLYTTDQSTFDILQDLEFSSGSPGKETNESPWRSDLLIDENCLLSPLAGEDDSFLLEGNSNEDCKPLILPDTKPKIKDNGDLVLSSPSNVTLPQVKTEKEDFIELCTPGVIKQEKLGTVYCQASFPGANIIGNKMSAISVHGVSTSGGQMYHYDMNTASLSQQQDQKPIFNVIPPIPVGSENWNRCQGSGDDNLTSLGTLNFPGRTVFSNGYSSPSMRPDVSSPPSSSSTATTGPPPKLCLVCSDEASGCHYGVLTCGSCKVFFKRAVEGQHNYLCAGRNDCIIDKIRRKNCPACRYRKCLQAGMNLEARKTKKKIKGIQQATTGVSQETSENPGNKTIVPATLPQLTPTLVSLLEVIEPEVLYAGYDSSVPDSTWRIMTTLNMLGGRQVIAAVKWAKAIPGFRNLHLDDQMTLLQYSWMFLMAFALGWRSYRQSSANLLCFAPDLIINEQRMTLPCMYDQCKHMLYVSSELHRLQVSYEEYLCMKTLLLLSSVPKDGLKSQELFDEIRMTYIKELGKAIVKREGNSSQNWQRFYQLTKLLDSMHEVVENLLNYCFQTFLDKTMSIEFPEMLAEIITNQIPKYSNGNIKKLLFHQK
3',5'-cyclic-AMP phosphodiesterase 4B (Homo sapiens), sequence (Q07343 whole entry, looked up): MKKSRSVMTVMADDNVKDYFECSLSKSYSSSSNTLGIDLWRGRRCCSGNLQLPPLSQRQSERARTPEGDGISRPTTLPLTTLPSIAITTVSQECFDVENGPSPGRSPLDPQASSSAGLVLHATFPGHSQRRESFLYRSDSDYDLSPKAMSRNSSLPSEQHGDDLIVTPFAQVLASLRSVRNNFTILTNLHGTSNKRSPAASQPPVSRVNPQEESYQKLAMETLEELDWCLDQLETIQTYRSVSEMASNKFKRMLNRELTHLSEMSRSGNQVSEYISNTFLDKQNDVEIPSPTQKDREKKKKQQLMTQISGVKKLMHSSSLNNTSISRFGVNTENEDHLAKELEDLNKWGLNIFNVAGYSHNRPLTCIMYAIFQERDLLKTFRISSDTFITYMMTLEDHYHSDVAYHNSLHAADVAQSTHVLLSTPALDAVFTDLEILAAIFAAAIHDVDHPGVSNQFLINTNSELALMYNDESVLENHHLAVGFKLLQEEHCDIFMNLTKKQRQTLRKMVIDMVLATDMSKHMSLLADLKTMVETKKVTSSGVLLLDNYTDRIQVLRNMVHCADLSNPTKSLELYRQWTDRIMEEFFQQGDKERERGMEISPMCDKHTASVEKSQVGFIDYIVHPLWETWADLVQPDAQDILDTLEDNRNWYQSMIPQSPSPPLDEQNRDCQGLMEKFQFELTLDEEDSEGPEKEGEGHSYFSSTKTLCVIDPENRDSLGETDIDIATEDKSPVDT

In the case of `Cc1noc(C)c1-c1cncnc1NC1CC1`, the Potency in assay [1] was greater than 11.4 µM; in [6], greater than 46 µM; in assay [7], greater than 46 µM; in [10], 7.94 µM (active). Also, the activity change, negative = inhibition was 12.1% in assay [2] and 0.874% in assay [4]. In addition, the Potency entry in assay [3], in [8], in assay [9], in assay [11], in assay [12] and in [14] was “inactive” in each case. Further, the activity, negative = inhibition in assay [5] is -18.4%. Further, the compound was classed as inactive in assay [13] and in assay [15].

With `CN(C)C(=O)c1ccc(-c2cncnc2NCCN2CCOCC2)cc1`, the figures for the Potency in [1], in [6] and in [7] were greater than 11.4 µM, greater than 46 µM and greater than 46 µM, respectively. Further, the activity change, negative = inhibition in [2] was -0.958%; in [4], -6.2%. Further, the Potency result in assay [3], in assay [8], in [9], in assay [11], in assay [12] and in assay [14] was “inactive” in each case. For the same compound, the activity, negative = inhibition in assay [5] is 0.853%. In addition, the call in assay [13] and in assay [15] was inactive.

As for `COc1ccc(CNc2ccnc(-c3ccccc3Cl)n2)c(OC)c1`, the activity change, negative = inhibition in assay [2] is -21.2%; in assay [4], -26%. Also, the Potency in assay [3] is 5.01 µM (active); in assay [6], greater than 46 µM; in [7], greater than 46 µM; in assay [10], 3.16 µM (active); in assay [16], 1.26 µM (active). In addition, the activity, negative = inhibition in assay [5] is -16.2%. The Potency entry in [8], in [9], in [11] and in [18] was “inactive” throughout. The activation in [17] is -15.3%. Further, in [15], the result was inactive.

Consider `Cc1cnc(CNc2nc(-c3ccccc3Cl)nc3ccccc23)cn1`, for which the Potency is greater than 11.4 µM in assay [1], 6.31 µM (active) in assay [3], greater than 46 µM in [6] and greater than 46 µM in assay [7]. Further, in [4], the activity change, negative = inhibition is 9.67%. Besides, the activity, negative = inhibition in assay [5] was -10.8%. For the same compound, the Potency entry in [8], in assay [9], in assay [11], in assay [18] and in assay [14] was “inactive” in each case. Further, the result in assay [15] was inactive.

Take `N#Cc1cccc(-c2cc(NCc3cccnc3)ncn2)c1`: the Potency was greater than 11.4 µM in assay [1]; 0.0398 µM (active) in assay [3]; greater than 46 µM in assay [6]; greater than 46 µM in assay [7]; 2.51 µM (active) in assay [10]. Further, the activity change, negative = inhibition in assay [2] was 11.5%; in assay [4], 3.13%. Further, the activity, negative = inhibition in [5] is -25.4%. The Potency result in assay [8], in [9], in [11] and in [14] was “inactive” in each case. Moreover, the result in assay [15] was inactive.

In the case of `N#Cc1cccc(-c2nc(Nc3ccccc3)c3ccccc3n2)c1`, the Potency in assay [1] is greater than 11.4 µM; in assay [3] it was 1.26 µM (active); in assay [6] it was greater than 46 µM; in assay [7] it was greater than 46 µM. Moreover, the activity change, negative = inhibition in assay [2] is 3.06%; in [4], 15.5%. Also, the activity, negative = inhibition in assay [5] is 8.9%. The Potency result in assay [8], in assay [12] and in assay [14] was “inactive” throughout. Also, the result in assay [13] and in assay [15] was inactive.

The values are drawn from PubChem BioAssay (NCATS).
